The record followed here is PubChem BioAssay AID881 (National Center for Advancing Translational Sciences (NCATS), 2007).

The campaign covered roughly 110,000 compounds. About 610 (0.55%) were called active. Where a call stands in place of a potency, no number is given. Roughly 3% stayed inconclusive and do not appear here. This is one part of a sample in which actives are shown more often than they occur. Calls come from the whole dose curve; as a rule, active = well fitted inhibition curve with a large enough effect; inconclusive = small, poorly fitted or top-dose-only effect; inactive = no such curve, though single readings can be large or run the other way.
Potency is the fitted concentration of half-maximal effect.

The target in this test is Polyunsaturated fatty acid lipoxygenase ALOX15B (Homo sapiens) (UniProt O15296). In words: qHTS Assay for Inhibitors of 15-hLO-2 (15-human lipoxygenase 2). Note: nearly all actives have a fitted effect of over 60% in size. As to conditions: purified 15hLO-2, xylenol orange hydroperoxide absorbance; series mostly up to 0.0915 µM. The text has this: Assay Overview: NIH Molecular Libraries Screening Centers Network [MLSCN] NIH Chemical Genomics Center [NCGC] MLSCN Grant: MH081283-01A1 PI Name: Holman, T.R., University of California, Santa Cruz Human lipoxygenase 15hLO-2 is a member of the closely related lipoxygenase family of enzymes which catalyze the site-specific oxidation of arachidonic acid to various hormone precursor molecules and as such is a candidate for drug development in a variety of disease areas, such as cancer and inflammation. Inhibition of 15hLO-2 activity was screened by utilizing arachidonic acid as a substrate. The extent of hydroperoxide product formation was measured by a secondary chromogenic reaction in which xylenol orange (XO, Sigma-Aldrich, cat. number 39,818-7) reacts with the ferric ions produced from the reaction between the hydroperoxide and ferrous ions. The Fe(III)-XO complex is characterized with red-shifted absorbance at 560 nm. A purified preparation of human 15hLO-2 was supplied by Professor Ted Holman, University of California, Santa Cruz.
Sequence of Polyunsaturated fatty acid lipoxygenase ALOX15B (Homo sapiens) (O15296 whole entry, looked up): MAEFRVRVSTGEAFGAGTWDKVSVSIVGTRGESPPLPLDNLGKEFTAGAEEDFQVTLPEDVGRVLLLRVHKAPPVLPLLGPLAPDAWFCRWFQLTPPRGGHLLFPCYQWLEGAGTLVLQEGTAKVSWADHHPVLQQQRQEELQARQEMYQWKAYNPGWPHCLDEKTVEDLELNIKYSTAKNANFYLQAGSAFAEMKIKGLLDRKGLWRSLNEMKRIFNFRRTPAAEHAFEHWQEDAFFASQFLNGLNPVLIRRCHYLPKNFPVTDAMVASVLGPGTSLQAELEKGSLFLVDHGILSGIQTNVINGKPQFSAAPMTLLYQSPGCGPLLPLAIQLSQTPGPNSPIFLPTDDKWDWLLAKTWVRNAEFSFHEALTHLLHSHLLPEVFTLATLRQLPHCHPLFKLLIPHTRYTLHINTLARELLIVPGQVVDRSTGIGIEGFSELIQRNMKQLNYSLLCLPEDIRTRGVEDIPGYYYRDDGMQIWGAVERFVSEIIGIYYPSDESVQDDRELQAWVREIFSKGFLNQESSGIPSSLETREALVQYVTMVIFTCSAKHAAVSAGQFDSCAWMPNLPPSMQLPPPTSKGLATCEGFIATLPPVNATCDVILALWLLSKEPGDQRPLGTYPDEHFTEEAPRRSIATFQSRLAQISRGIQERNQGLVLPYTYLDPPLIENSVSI
Assay Protocol: Buffer: 25 mM Hepes pH 7.5, 0.01% Triton X-100. Reagents/Controls: Buffer in columns 3 and 4 as negative control (no enzyme). Substrate solution: 45 uM arachidonic acid (Sigma-Aldrich, St. Louis, MO) final concentration dispensed throughout the plate. Enzyme: 50 nM 15hLO-2 final concentration in columns 1, 2, 5-48. Column 1 is neutral (100% activity). Column 2 contained pin-transferred titration of NDGA (nordihidroguaiaretic acid, Sigma-Aldrich, N 5023, top concentration 10 mM in DMSO, then 1:2 dilution in duplicate). (Dilution factor: 23 nL into 4 uL.) Chromogenic detection reagent (divalent iron/xylenol orange, Fe-XO): 200 uM xylenol orange plus 300 uM ferrous ammonium sulfate prepared freshly in 50 mM sulfuric acid. Assay Steps: Three uL of enzyme were dispensed to 1536-well Greiner black clear bottom plates. Compounds and controls (23 nL) were transferred via Kalypsys PinTool. The plates were incubated for 15 min at room temperature, and then 1 uL of substrate solution was added to start the reaction. After room temperature incubation for 90 minutes, 4 uL of Fe-XO solution was added to each well followed by a short spin (1000 rpm, 15 sec) and the plates were then incubated for 30 min. The absorbance at 405 and 573 nm were measured using ViewLux (Perkin-Elmer) High-throughput CCD imager and absorbance protocol settings. The 573-to-405 absorbance ratio was used to compute reaction progress.
Background: Quantitative high-throughput screening tests each substance at several concentrations.
`Clc1ccc(C(c2ccc(Cl)cc2)n2cc[n+](C[C@@H](OCc3ccc(Cl)cc3Cl)c3ccc(Cl)cc3Cl)c2)cc1`: the Potency was 25.1 µM (active).
As to `N#CC(C#N)=Cc1cc(O)c(O)c([N+](=O)[O-])c1`, the Potency result was “inactive”.
Then `COc1ccccc1-c1[se]c2ccccc2c1I`, with “inactive”; and `CCCCCCCCc1[se]c2ccccc2c1Br`, with “inactive”; and `COC(=O)c1ccc2[se]c(CC3CCCCC3)c(I)c2c1`, with “inactive”.
Regarding `CC(C)(O/N=C(\C(=O)N[C@@H]1C(=O)N2C(C(=O)[O-])=C(C[n+]3ccccc3)CS[C@@H]12)c1csc(N)n1)C(=O)O`, the Potency result is “inactive”.
Take `CC(C)CC(C)Nc1ccc(Nc2ccccc2)cc1` (stereo not given): the Potency was 1.58 µM (active).
Take `CN(C)[C@@H]1C(=O)C(C(N)=O)=C(O)[C@@]2(O)C(=O)C3=C(O)c4c(O)cccc4[C@@](C)(O)C3CC12` (stereo not given in full): the Potency entry was “inactive”.
As for `CC(=O)NC(=O)NC(C)Cc1ccccc1` (stereo not given), the entry is “inactive”; as for `CC(C)(O)c1[se]c2ccccc2c1I`, “inactive”.
